We go through 3 molecules from PubChem BioAssay AID686959 (The Scripps Research Institute Molecular Screening Center, 2013).

Active and inactive are the calls of the source. The limit is not given here; nearly all actives have IC50 up to about 8.1 µM.

A short description of this experiment: binders of r(CAG) RNA repeats, dose response, biochemical, fluorescence (AID 686959). The conditions noted are these: r(CAG) RNA repeat binding.
The term IC50 denotes the concentration that gives 50% inhibition. Consider `C/C(=N\NC(=O)c1ccccc1O)c1c(O)n(C2CCCCC2)c(=O)[nH]c1=O`, for which the IC50 was 450 nM (active). As for `O=C(N/N=C/c1c(O)n(CCC2=CCCCC2)c(=S)[nH]c1=O)c1ccccc1`, the half-maximal inhibitory concentration (IC50) was 2040 nM (active). Under `CC/C(=N\NC(=O)c1ccccc1O)c1c(O)n(C2CCCCC2)c(=O)[nH]c1=O` stands 452 nM (active).
